The list is not random: actives were taken first. Their share in the collection is about 6%.
D1 agonist – human D1 receptor agonism; P21728; HEK293 T-REx D1 cells, calcium flux, agonist mode; activation, % at 2 µM; 360,000 tested, 1% active; AID 504660; in the data active = activation above about 30%
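Inducible HEK293 T-REx D1 cells, force-coupled to calcium signalling, were plated at 4000 cells/well with tetracycline and held overnight at 30 C. After no-wash calcium dye loading, compound-evoked calcium rise over 180 s flagged agonists.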
D1 antag – blocks dopamine activation of the human D1 receptor | P21728 | HEK293 TREx D1 cells, calcium flux, dopamine EC80; hits give low values | activity change, negative = inhibition, % at 10 µM | 360,000 tested, 3.2% active; in the data active = activity change below about -30%
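Tetracycline-induced HEK293 Trex D1 cells, force-coupled to calcium, dye-loaded; compounds added and read 180 s, then EC80 dopamine added and calcium flux tracked kinetically another 180 s.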
DRD3 agonist – activates the human D3 dopamine receptor; P35462; D3R DiscoveRx beta-arrestin cells, luminescence, 90 min; 410,000 tested, 0.58% active; max activation, %; in the data active = max activation above about 30%
Target sequence (P35462 whole entry, looked up): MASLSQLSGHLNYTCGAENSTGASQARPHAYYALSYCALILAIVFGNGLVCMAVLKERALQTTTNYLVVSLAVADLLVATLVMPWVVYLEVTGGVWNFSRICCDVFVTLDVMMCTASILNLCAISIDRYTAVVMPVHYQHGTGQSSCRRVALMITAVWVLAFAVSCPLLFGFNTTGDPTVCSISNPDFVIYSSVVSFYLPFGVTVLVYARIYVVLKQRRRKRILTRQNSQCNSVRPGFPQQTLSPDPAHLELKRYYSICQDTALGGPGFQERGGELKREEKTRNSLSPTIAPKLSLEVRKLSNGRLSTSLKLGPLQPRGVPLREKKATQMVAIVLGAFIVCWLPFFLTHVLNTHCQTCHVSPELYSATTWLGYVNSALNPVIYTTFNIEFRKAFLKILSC
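Agonist-mode cell screen: cells plated at 1500/well and incubated overnight at 37 °C, then exposed to library compounds for 90 min at 37 °C. Detection reagent was added for 30–60 min at room temperature, and luminescence was read.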
D3 antag – D3 dopamine receptor (human) antagonism. 360,000 tested, 2.5% active. D3R cells, DiscoveRx beta-arrestin luminescence, antagonist mode; hits give low values. AID 652054. max response, negative = inhibition, %. P35462; in the data active = max response below about -50%; inconclusive = no clear call, values can overlap the other calls
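Cells expressing the human receptor were seeded at 1500 cells/well, incubated overnight at 37 degrees C in 5% CO2, then exposed to library compounds with dopamine controls for 90 minutes at 37 degrees C before luminescent detection.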
D1 potentiator – enhances dopamine response at the human D1 receptor | HEK293 TREx D1 cells, calcium flux, dopamine EC20 potentiation | potentiation, % at 10 µM | 360,000 tested, 0.036% active; in the data active = potentiation above about 30%
Of the large screens only hits and unclear results are named; the others gave an inactive call; ! = not active in a repeat.

Cc1ccc(SCc2nnc(NC(=O)c3ccccc3)s2)cc1	D1 antag -42
CC(OC(=O)CN1C(=O)NC2(CCCC2)C1=O)C(=O)Nc1cccc(Cl)c1Cl (stereo not drawn)	D1 antag -51.2
O=C(CN1CCN(c2ccc(O)cc2)CC1)Nc1ccc2c(c1)OCCO2	DRD3 agonist 30
COc1cccc(NC(=O)CSc2nc3c(sc4ccccc43)c(=O)n2CCCN2CCCC2)c1	D3 antag inconclusive
CC(C)(C)NC(=O)C1(N2C(=O)c3ccccc3C2=O)CCCC1	none (no result: D1 agonist, D1 antag, D1 potentiator)
O=C(Cc1ccccc1)Nc1ccc(F)cc1	none
CCCN(CCC)CCNC(=O)c1cc(-c2ccc(Br)s2)nc2ccccc12	none (no result: D3 antag)
O=C(CCc1nnc(CCCCc2ccccc2)o1)NCCN1CCCCC1=O	none
Cc1c(NC(=O)/C(C#N)=C/c2ccc(-c3cccc(Cl)c3)o2)c(=O)n(-c2ccccc2)n1C	D1 antag -38
CC(C)(C)OC(=O)N1CCC(c2c(C(=O)N3CCOCC3)cnn2-c2cccc(F)c2)CC1	DRD3 agonist 74 (no result: D3 antag)
COc1ccc(CCC(C)NCc2cc(OC)cc(OC)c2)cc1 (stereo not drawn)	none
Cc1ccc(-c2[nH]ncc2CNCCc2cnn(-c3ccccc3)c2)cc1C	D1 agonist 34.1
CCOCCCN(C(=O)Nc1ccc(CC)cc1)C1CCN(C(C)=O)CC1	none
CC(Cc1cccnc1)NC(=O)c1cc(COc2ccc(F)cc2Cl)on1 (stereo not drawn)	D1 antag -33.6
CN(Cc1ccccc1F)c1nc(-c2cccs2)nc2ccccc12	none
CCCCNCC(O)(c1ccc(Cl)cc1)c1ccc(Cl)cc1	D3 antag -87
COc1ccc(C(=O)Nc2nnc(CC(=O)N/N=C/c3ccc(O)cc3O)s2)cc1	D1 agonist 46 (no result: DRD3 agonist, D3 antag)
CCCNC(=O)C1(C)CCN(C(=O)COCc2ccccc2)C1 (stereo not drawn)	none (no result: D1 agonist, D1 antag, D1 potentiator)
COc1cccc(C2C=C(c3ccc(Br)s3)Nc3ncnn32)c1OC (stereo not drawn)	D1 agonist 48
FC(F)Oc1ccc(NC(=S)NC2CCSc3ccccc32)cc1 (stereo not drawn)	none
O=S(=O)(NCC(c1ccco1)N1CCN(c2ccccc2)CC1)c1ccc(F)cc1 (stereo not drawn)	D1 antag -30.3
CCOc1ccc(S(=O)(=O)N2CCC(n3c(C)nc4cccnc43)CC2)cc1	D1 agonist 34 (no result: D3 antag)
CCCCNC(=O)CCc1c(C)nc2cc(-c3ccccc3)nn2c1C	none (no result: D3 antag)
COc1cccc(CNC(=O)c2ccc(S(=O)(=O)N3CCCCC3)cc2)c1	none (no result: D1 agonist, D1 antag, D1 potentiator)
Cc1cccc2c1Sc1ccc(Cl)cc1CC2N1CCNCC1 (stereo not drawn)	D3 antag -53 (no result: D1 agonist, D1 antag, D1 potentiator)
COc1ccc(N2CC(C(=O)Nc3nnc(SCC(=O)N4CCOCC4)s3)CC2=O)cc1 (stereo not drawn)	none
CCSc1oc(-c2ccc(F)cc2)nc1S(=O)(=O)c1ccc(C)cc1	none (no result: D3 antag)
CCN(CC(=O)Nc1c(F)cccc1F)C(=O)Cc1c[nH]c2ccccc12	D3 antag inconclusive (no result: D1 agonist, D1 antag, D1 potentiator)
Cc1n[nH]c(=S)n1/N=C/c1ccccc1OCc1ccc(Cl)cc1Cl	DRD3 agonist 31
Cc1ccc2c(c1)[C@@H]1[C@H](CO2)[C@H](c2ccccc2)[C@@]2(C)C(=O)N[C@H](C)C(=O)N12	DRD3 agonist 31.2 (no result: D1 agonist, D1 antag, D1 potentiator)
OC(c1cccc(Cl)c1)c1nc(-c2csc3ccccc23)cs1 (stereo not drawn)	none (no result: D1 agonist, D1 antag, D1 potentiator)
O=C(O)c1cc(-c2ccc(Cl)s2)nc2ccccc12	none
Cc1cc(Nc2ccccc2)nc(NCc2ccccc2)n1	D3 antag inconclusive
Cc1nnc(SCC(=O)Nc2ccc(S(N)(=O)=O)cc2)n(N)c1=O	none (no result: D1 agonist, D1 antag, D1 potentiator)
COc1ccc(/C=N/NC(=O)c2ccncc2)cc1CN1CCN(c2ccc(F)cc2)CC1	D3 antag -55
COc1ccc(Cc2nc3ccccc3n2Cc2ccccc2C)cc1	none (no result: D3 antag)
COc1cc(OC)cc(-c2c(-c3ccc(F)cc3)c3cc(-c4ccc5[nH]ccc5c4)ccc3n2C)c1	none (no result: D1 antag)
CCn1c(CSc2nc3ccccc3s2)n[nH]c1=S	D3 antag -53.3
O=S(=O)(c1ccccc1)c1nc(-c2ccccc2Cl)oc1NCCN1CCOCC1	none
CN(C)C(CNC(=O)Nc1cccc(Cl)c1)c1cccnc1 (stereo not drawn)	D3 antag -52.5
O=Nc1c(-c2c(O)[nH]c3cc(Br)ccc23)[nH]c2ccccc12	D1 antag -56.7
CC1=C(C(=O)N2CCCCCC2)CC(CC(=O)NC(c2ccccc2)c2ccccc2)C(=O)N1CCC1=CCCCC1 (stereo not drawn)	none (no result: D1 agonist, D1 antag, D1 potentiator)
CCOC(=O)c1ccc(-c2ccc3c(=O)c4ccccc4n(C)c3c2)cc1F	none
COc1cc2c(cc1OC)C(COc1ccc3c(C)cc(=O)oc3c1)N(C(=O)Cc1ccccc1)CC2 (stereo not drawn)	none (no result: D3 antag)
FC(F)(F)Oc1ccc2c(c1)NC(c1ccncc1)=NC(c1cccs1)=N2	none (no result: D3 antag)
CN(C)C(=S)Nc1nc2ccccc2s1	D1 antag -30
CCN(CC)C(=O)CSc1nc2c(c(=O)n(C)c(=O)n2C)n1Cc1ccccc1	none (no result: D3 antag)
Cc1onc(-c2ccccc2)c1C(=O)N1CCCN(C(=O)c2c(-c3ccccc3)noc2C)CC1	none
CCN(CC)Cc1c(O)ccc2c1O/C(=C\C=C\c1ccccc1)C2=O	D1 agonist 48.8
CCN(CC)C(=O)CSc1nc(-c2ccc(C)cc2)nc2c1Cc1c(CO)cnc(C)c1O2	none (no result: D3 antag)
Clc1ccc(-c2nc3nc4ccccc4nc3n2Cc2ccco2)cc1	D1 antag -41
O=c1ccn([C@@H]2O[C@H](CNS(=O)(=O)C3CC3)[C@@H](O)[C@H]2O)c(=O)[nH]1	none (no result: D1 agonist, D1 antag, D1 potentiator)
C=CCn1c(=N)n(CC(O)COc2ccccc2OC)c2ccccc21 (stereo not drawn)	none
COc1ccc([N+](=O)[O-])cc1NC(=O)C(C)NNC(=O)c1cccc([N+](=O)[O-])c1 (stereo not drawn)	none (no result: D1 agonist, D1 antag, D1 potentiator)
CN(CCCN1CCCCC1)C(=O)CCc1nnc(C2CCCCC2)o1	none
CCC(CO)[n+]1c(C)cc(/C=C2\Sc3ccccc3N2Cc2ccccc2)cc1C (stereo not drawn)	D1 antag -76
O=C(Nc1nnc(-c2ccccc2)s1)c1cc(S(=O)(=O)N2CCOCC2)c(Cl)cc1Cl	D3 antag -70
COc1cccc(NC(=O)CCS(=O)(=O)c2ccc3c(c2)oc(=O)n3C)c1	D1 antag -30!
Clc1cccc(/C=N/N2CCN(Cc3ccccc3)CC2)c1	D1 antag -33
OCC1(CC2CCCCO2)CCN(C/C=C/c2ccccc2)CC1 (stereo not drawn)	D3 antag -68
Cc1ccc(S(=O)(=O)/N=C2\C=C(Nc3ccc(O)cc3)C(=O)c3ccccc32)cc1	D3 antag -94.0 (no result: D1 agonist, D1 antag, D1 potentiator)
O=C(NCc1ccc(F)cc1)C1CCCCN1S(=O)(=O)c1ccc(F)cc1 (stereo not drawn)	none (no result: D3 antag)
O=Cc1ccc(N2CCCC2)c([N+](=O)[O-])c1	none
